Shown are actives, neighbours in structure and some others; about 1.5% of the full set was active somewhere.
RAD54 branch: RAD54 (human) branch migration inhibition; RAD54 Holliday junction branch migration, FAM/BHQ fluorescence; inhibition, % at 10.4 µM; AID 602329; 360,000 tested, 0.14% active; Q92698;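 active = mean normalized replicate activity at least 40 and at least half of replicates scoring 40 or more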;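 also: inhibitors cause a drop in the FAM fluorescence signal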
miR122 inh: inhibitors of miR-122 in Huh7 cells; Huh7 miR-122 Renilla luciferase sensor, 48 h; neutral wells = 0, positive control = 100; activation (reporter increase), % at 12.5 µM; 340,000 tested, 0.3% active; AID 602342;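 active = mean replicate activation score at least 90 and every replicate individually at or above 90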;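 also: higher luciferase means less miR-122 activity so hits act as miR-122 inhibitors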
RAD52 anneal inh: inhibitors of human RAD52 DNA annealing | P43351 | recombinant RAD52 DNA annealing, FRET fluorescence | inhibition, % at 18.7 µM | 360,000 tested, 0.46% active;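 active = every replicate showing at least 50% inhibition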
FID counter: fluorescent intercalator displacement, NS3 helicase counter-screen. inhibition, % at 7.9 µM. DNA fluorescent intercalator displacement, fluorescence. 290,000 tested, 0.17% active; in the data active = inhibition above about 37%;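 also: higher means more ethidium bromide displaced from hairpin DNA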
CendR NRP1 mod: NRP-1/CendR interaction modulation | O14786 | FAM-RPARPAR peptide binding to NRP-1, fluorescence polarization | inhibition, % at 25 µM | 360,000 tested, 0.85% active | AID 602438;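 active = inhibition or corrected inhibition above about 18%, plus a signal ratio from 0.5 to 1.5, limit read from the data, passing the limit was not always enough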
Glyco luc inh: N-linked glycosylation inhibition; 360,000 tested, 0.23% active; reporter increase, % at 12.5 µM; D54 ERlucT glycosylation luciferase reporter, 24 h; percent of 100 nM tunicamycin response;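 active = mean luciferase reporter signal, scaled so untreated is 0 and the glycosylation-blocking control 100, at or above a set limit in every replicate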;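 also: luciferase carries N-glycosylation sites so blocking glycosylation raises the light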
Numbers stand for hits; 0 = inactive; - = no result shown; [ ] = remark or other dose.

SMILES	RAD54 branch	miR122 inh	RAD52 anneal inh	FID counter	CendR NRP1 mod	Glyco luc inh
COc1cc2c(c(OC)c1OC)-c1c(cc(OC)c(OC)c1OC)C[C@](C)(O)[C@@H](C)C2	0	0	0	-	39	0
COc1cccc(NS(=O)(=O)c2ccc3c(c2)N(C(C)=O)CCO3)c1	0	195	0	0	0	0
CO[C@@H]1CN(C)C(=O)c2ccc(NC(=O)C3CC3)cc2OC[C@@H](C)N(CC2CCCC2)C[C@H]1C	-	-	0	-	-	-
C[C@H](CO)N1C[C@H](C)[C@H](CN(C)Cc2ccccc2)Oc2ccc(NS(=O)(=O)c3cn(C)cn3)cc2C1=O	0	0	0	-	-	-
Cc1noc(C)c1NC(=O)N(C)C[C@@H]1Oc2c(NS(=O)(=O)c3ccccc3)cccc2C(=O)N([C@@H](C)CO)C[C@H]1C	0	0	0	-	-	-
COc1cc(C(=O)Nc2ccccc2C2COC(=O)C2=N)cc(OC)c1OC (configuration not stated)	-	-	-	0	0	0
O=C(COc1ccc(Br)cc1CO)Nc1ccc(F)cc1	0	-	0	0	26.2	0
CCCC(=O)Nc1ccc2c(c1)OC[C@@H](C)N(CCC(F)(F)F)C[C@@H](C)[C@H](OC)CN(C)C2=O	-	-	0	-	-	-
CCCCOC(=O)Cn1c(=O)n(CC(=O)OCCCC)c2ccccc21	0	0	-	0	0	0
O=C(CN1CCN(S(=O)(=O)c2ccc(F)cc2)CC1)Nc1ccccc1C(=O)NC1CC1	-	-	0	-	26	0
CNC[C@@H]1Oc2ccc(NC(=O)Nc3ccc(OC)cc3)cc2CC(=O)N([C@@H](C)CO)C[C@@H]1C	0	0	0	-	-	-
O=S(=O)(Nc1ccc2ccccc2c1)c1ccccc1	-	170	-	0	0	0
CCOc1cc(C2C3=C(CCCC3=O)OC3=C2C(=O)CCC3)cc([N+](=O)[O-])c1O	-	0	0	0	26	0
COc1ccccc1S(=O)(=O)N(C)C[C@@H]1Oc2cc(C#CCC(C)C)ccc2S(=O)(=O)N([C@@H](C)CO)C[C@H]1C	0	0	0	-	-	-
C=C(C)Cn1c(SCC(=O)O)nnc1-c1ccc(C(C)(C)C)cc1	0	0	-	0	0	0
O=C(O)CCNc1ccc2c(c1)OCCO2	0	0	-	0	46	0
Cn1cnnc1SCC(=O)Nc1nc(-c2ccccc2)cs1	-	0	0	0	20	0
O=C(COc1ccc(S(=O)(=O)NC2CCCCC2)cc1)NC1CCCC1	0	245	0	0	0	0
COc1ccc(-c2ccc(C(c3c(C)[nH][nH]c3=O)c3c(C)[nH][nH]c3=O)o2)c([N+](=O)[O-])c1	-	0	0	0	0	34.4
O=C1c2ccccc2C(=O)c2c(NCc3cccnc3)cccc21	0	0	-	0	0	0
CO[C@@H]1CC[C@@H]2CCOc3c(C#N)cccc3C(=O)N(C)[C@@H](C)C(=O)N(C)C[C@@H]1O2	0	-	0	-	-	-
CC1(c2nnc(Cc3ccccc3)o2)CC(c2cccc(Cl)c2)=NO1 (configuration not stated)	0	0	0	-	27.5	0
Cc1ccc(S(=O)(=O)Nc2ccc3ccccc3c2)cc1	0	118	0	-	0	0
C[C@H]1CN([C@@H](C)CO)C(=O)c2cccc(NC(=O)C3CCCCC3)c2O[C@H]1CN(C)S(=O)(=O)c1ccccc1	0	0	0	-	-	-
CC(=O)Nc1cc(-c2nn(C)c(=O)c3ccccc23)ccc1N1CCOCC1	0	0	-	0	0	0
SMILES	RAD54 branch	miR122 inh	RAD52 anneal inh	FID counter	CendR NRP1 mod	Glyco luc inh
Cc1ccc(C(=O)C[n+]2ccc(Cc3ccccc3)cc2)cc1	-	-	0	0	0	0
COc1ccccc1S(=O)(=O)N[C@@H]1CC[C@@H](CCNC(=O)C2CCOCC2)O[C@H]1CO	0	-	0	-	-	-
CC(=O)Oc1ccc2c(C)cc(=O)oc2c1	-	0	-	0	0	0
Cc1noc(C)c1NC(=O)Nc1ccc2c(c1)C(=O)N([C@@H](C)CO)C[C@H](C)[C@@H](CN(C)Cc1ccc(Cl)c(Cl)c1)OCCCC[C@H](C)O2	0	0	0	-	-	-
Cc1[nH][nH]c(=O)c1C(c1ccc(-c2ccc(Cl)c(Cl)c2)o1)c1c(C)[nH][nH]c1=O	0	0	-	0	0	46.5
CCCNC(=O)Nc1ccc2c(c1)C(=O)N(C)C[C@H](OC)[C@H](C)CN(C(=O)C1CC1)[C@@H](C)CO2	0	-	0	-	-	-
O=S(=O)(Nc1ccc2c(c1)OCCO2)c1ccc(F)c(F)c1	0	0	0	0	0	0
Cc1cc(S(=O)(=O)NC2CCCCC2)ccc1OCC(=O)N1CCOCC1	-	0	0	0	27	0
